# PubChem BioAssay AID1159580 (chemical genetic matrix, 2015)
# Out of some 5,500 compounds screened, about 2,000 (36%) were called active. Another 18% or so got no clear call; they are omitted. The list shows a part of the results. Values without a mark were called inactive. No stated cut-off is given here; in the data, active means normalized growth mostly below about 0.91 (no sharp cut-off); inconclusive means no clear call, values can overlap the other calls; inactive means mostly above about 0.92.
# Assay: chemical genetic growth profiling, strain panel (AID 1159580);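 further: tested at 20 µM; growth read once vehicle control cultures reached saturation at 30 °C; 1 = growth at the plate median or of vehicle wells; lower values mean less growth of the strain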
# Conditions: growth OD
# [1] = S. cerevisiae deletion strains, locus YGR229C, strain SMI1, hits give low values
# [2] = S. cerevisiae deletion strains, locus YMR263W, strain SAP30, hits give low values
# [3] = S. cerevisiae deletion strains, locus YMR307W, strain GAS1, hits give low values
# [4] = S. cerevisiae deletion strains, locus YNL128W, strain TEP1, hits give low values
# [5] = S. cerevisiae deletion strains, locus YNL153C, strain GIM3, hits give low values
# [6] = S. cerevisiae deletion strains, locus YAL013W, strain DEP1, hits give low values
# [7] = S. cerevisiae deletion strains, locus YBR229C, strain ROT2, hits give low values
# [8] = S. cerevisiae deletion strains, locus YCL061C, strain MRC1, hits give low values
# [9] = S. cerevisiae deletion strains, locus YDL101C, strain DUN1, hits give low values
# [10] = S. cerevisiae deletion strains, locus YDR150W, strain NUM1, hits give low values
# [11] = S. cerevisiae deletion strains, locus YEL061C, strain CIN8, hits give low values
# [12] = S. cerevisiae deletion strains, locus YGR078C, strain PAC10, hits give low values
# [13] = S. cerevisiae deletion strains, locus YHR030C, strain SLT2, hits give low values
# [14] = S. cerevisiae deletion strains, locus YHR087W, strain rtc3, hits give low values
# [15] = S. cerevisiae deletion strains, locus YJL187C, strain SWE1, hits give low values
# [16] = S. cerevisiae deletion strains, locus YJR043C, strain POL32, hits give low values
# [17] = S. cerevisiae deletion strains, locus YJR075W, strain HOC1, hits give low values
# [18] = S. cerevisiae deletion strains, locus YKL190W, strain CNB1, hits give low values
# [19] = S. cerevisiae deletion strains, locus YLR039C, strain RIC1, hits give low values
# [20] = S. cerevisiae deletion strains, locus YLR058C, strain SHM2 (second series), hits give low values
# [21] = S. cerevisiae deletion strains, locus YLR085C, strain ARP6, hits give low values
# [22] = S. cerevisiae deletion strains, locus YLR262C, strain YPT6, hits give low values
# [23] = S. cerevisiae deletion strains, locus YML094W, strain GIM5, hits give low values
# [24] = S. cerevisiae deletion strains, locus YMR219W, strain ESC1, hits give low values
# [25] = S. cerevisiae deletion strains, locus YNL298W, strain CLA4 (second series), hits give low values
# [26] = S. cerevisiae deletion strains, locus YNL322C, strain KRE1, hits give low values
# [27] = S. cerevisiae deletion strains, locus YNR030W, strain Alg12, hits give low values
# [28] = S. cerevisiae deletion strains, locus YPL055C, strain LGE1, hits give low values
# [29] = S. cerevisiae deletion strains, locus YPL241C, strain CIN2, hits give low values
# [30] = S. cerevisiae deletion strains, locus YPR135W, strain CTF4, hits give low values
smiles,measurement,setting,value
CC(C)C[C@H](NC(=O)[C@H](O)[C@H](N)Cc1ccccc1)C(=O)O,normalized growth,"S. cerevisiae deletion strains, locus YAL040C, strain CLN3, hits give low values",0.978
same,normalized growth,"S. cerevisiae deletion strains, locus YCL061C, strain MRC1 (second series), hits give low values",1
same,normalized growth,"S. cerevisiae deletion strains, locus YDR363W, strain ESC2, hits give low values",1.03
same,normalized growth,"S. cerevisiae deletion strains, locus YER002W, strain NOP16, hits give low values",1.03
same,normalized growth,[1],1
same,normalized growth,[2],0.994
same,normalized growth,[3],0.986
same,normalized growth,[4],0.981
same,normalized growth,[5],0.986
same,normalized growth,"S. cerevisiae deletion strains, locus YNL175C, strain NOP13, hits give low values",0.999
same,normalized growth,"S. cerevisiae deletion strains, locus YNL197C, strain WHI3, hits give low values",1
same,normalized growth,"S. cerevisiae deletion strains, locus YNL224C, strain SQS1, hits give low values",0.99
same,normalized growth,"S. cerevisiae deletion strains, locus YOR083W, strain WHI5 (second series), hits give low values",1.03
CCO/C=C1\SC(=S)N(CCc2ccccc2)C1=O,normalized growth,[6],0.969
same,normalized growth,[7],0.898 (active)
same,normalized growth,[8],0.882 (active)
same,normalized growth,[9],0.973
same,normalized growth,[10],0.986
same,normalized growth,[11],0.66 (active)
same,normalized growth,[12],0.919 (active)
same,normalized growth,[1],0.893 (active)
same,normalized growth,[13],0.149 (active)
same,normalized growth,[14],0.847 (active)
same,normalized growth,[15],0.897 (active)
same,normalized growth,[16],0.961
same,normalized growth,[17],0.843 (active)
same,normalized growth,[18],0.736 (active)
same,normalized growth,[19],0.166 (active)
same,normalized growth,[20],0.898 (active)
same,normalized growth,[21],0.181 (active)
same,normalized growth,[22],0.193 (active)
same,normalized growth,[23],0.882
same,normalized growth,[24],0.906 (active)
same,normalized growth,[2],0.962
same,normalized growth,[5],0.936
same,normalized growth,[25],0.561 (active)
same,normalized growth,[26],0.926 (active)
same,normalized growth,[27],0.929
same,normalized growth,[28],0.975
same,normalized growth,[29],0.969
same,normalized growth,[30],0.305 (active)
COc1ccc(OC)c(S(=O)(=O)Nc2ccc(C#N)cc2)c1,normalized growth,[6],0.978
same,normalized growth,[7],1.01
same,normalized growth,[9],1
same,normalized growth,[10],0.998
same,normalized growth,[11],1.02
same,normalized growth,[12],1.02
same,normalized growth,[1],1
same,normalized growth,[13],1.01
same,normalized growth,[14],1.01
same,normalized growth,[15],1
same,normalized growth,[16],0.989
same,normalized growth,[17],1.01
same,normalized growth,[18],0.996
same,normalized growth,[19],0.993
same,normalized growth,[20],1
same,normalized growth,[21],1.04
same,normalized growth,[22],0.953
same,normalized growth,[23],1.03
same,normalized growth,[24],1
same,normalized growth,[2],0.997
same,normalized growth,[3],1.05
same,normalized growth,[5],0.998
same,normalized growth,[25],1
same,normalized growth,[26],0.993
same,normalized growth,[27],1.02
same,normalized growth,[28],1.02
same,normalized growth,[29],1.02
same,normalized growth,[30],0.951
COc1ccc(OC)c(S(=O)(=O)Oc2ccc(C#N)cc2)c1,normalized growth,[6],0.997
same,normalized growth,[7],0.994
same,normalized growth,[8],1.02
same,normalized growth,[9],0.984
same,normalized growth,"S. cerevisiae deletion strains, locus YDL134C, strain PPH21, hits give low values",1.01
same,normalized growth,[10],0.98
same,normalized growth,[11],0.956
same,normalized growth,[12],0.994
same,normalized growth,[1],0.968
same,normalized growth,[13],0.937
same,normalized growth,[14],0.968
same,normalized growth,[16],0.981
same,normalized growth,[17],1
same,normalized growth,[19],1.09
same,normalized growth,[20],0.992
same,normalized growth,[21],0.93
same,normalized growth,[22],1.09
same,normalized growth,[23],0.981
same,normalized growth,[24],1.01
same,normalized growth,[2],0.992
same,normalized growth,[4],1
same,normalized growth,[5],0.977
same,normalized growth,[25],0.972
same,normalized growth,[26],1
same,normalized growth,[27],0.973
same,normalized growth,[28],0.961
same,normalized growth,[29],0.987
same,normalized growth,[30],0.924
Cc1ccc(OS(=O)(=O)c2ccc(C#N)cc2)c(Br)c1,normalized growth,[6],0.954
same,normalized growth,[7],1
same,normalized growth,[9],0.954
same,normalized growth,[10],0.973
same,normalized growth,[11],0.934
same,normalized growth,[12],0.976
same,normalized growth,[13],0.62 (active)
same,normalized growth,[15],1.02
same,normalized growth,[16],0.979
same,normalized growth,[17],0.953
same,normalized growth,[19],0.712 (active)
same,normalized growth,[20],0.997
same,normalized growth,[21],0.784
same,normalized growth,[22],0.796 (active)
same,normalized growth,[23],0.957
same,normalized growth,[24],0.985
same,normalized growth,[2],0.966
same,normalized growth,[4],0.969
same,normalized growth,[5],0.96
same,normalized growth,[25],0.881
same,normalized growth,[26],0.981
same,normalized growth,[27],0.918
same,normalized growth,"S. cerevisiae deletion strains, locus YOL006C, strain TOP1, hits give low values",0.765
same,normalized growth,[28],0.936
same,normalized growth,[29],0.927
same,normalized growth,[30],0.628 (active)
same,normalized growth,"S. cerevisiae strains, strain wild type, hits give low values",0.907 (active)
